Source: PubChem BioAssay (NCATS)
Inconclusive results are not listed. A call without a number means that no potency is given here. The source made the active and inactive calls. Calls come from the whole dose curve; as a rule, active = well fitted inhibition curve with a large enough effect; inconclusive = small, poorly fitted or top-dose-only effect; inactive = flat fitted curve, though single readings scatter.

Columns and labels:
Test in all cases: qHTS profiling for inhibitors of Plasmodium falciparum proliferation (AID 504749); note: nearly all actives have a fitted effect of over 60% in size
Settings in all cases: P. falciparum in erythrocytes, SYBR Green DNA, 72 h; series mostly up to 28.7 µM
[1] = tested on: CP286
Method in brief: (§1)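 P. falciparum-infected erythrocytes (0.3% parasitemia, 2.5% hematocrit) incubated with compound 72 h at 37 C, 5% CO2. Parasite DNA detected by SYBR Green after lysis, overnight at room temperature; normalised to 0.29 uM artemisinin and DMSO.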

[2] = tested on: CP291
Method in brief: as §1

[3] = tested on: CP297
Method in brief: as §1

[4] = tested on: CP305
Method in brief: as §1

[5] = tested on: CP315
Method in brief: as §1

[6] = tested on: CP325
Method in brief: as §1

[7] = tested on: CP329
Method in brief: as §1

[8] = tested on: CP335
Method in brief: as §1

[9] = tested on: DFO2036
Method in brief: as §1

[10] = tested on: DIV14
Method in brief: as §1

[11] = tested on: DIV17
Method in brief: as §1

[12] = tested on: DIV30
Method in brief: as §1

[13] = tested on: ECU
Method in brief: as §1

[14] = tested on: FAB9
Method in brief: as §1

[15] = tested on: GB4
Method in brief: as §1

[16] = tested on: HB3
Method in brief: as §1

[17] = tested on: JCK
Method in brief: as §1

[18] = tested on: N140
Method in brief: as §1

[19] = tested on: ICS
Method in brief: as §1

[20] = tested on: Dd2
Method in brief: as §1
Potency is the fitted concentration of half-maximal effect.

Row | SMILES | outcome [1] | outcome [2] | outcome [3] | outcome [4] | outcome [5] | Potency [6] | outcome [7] | Potency [8] | Potency [9] | Potency [10] | Potency [11] | outcome [12] | Potency [13] | outcome [14] | Potency [15] | Potency [16] | outcome [17] | Potency [18] | Potency [19] | Potency [20]
1 | CCCCCCCCCCCCCCC[C@H](O)[C@H](N)CO | inactive | inactive | inactive | inactive | inactive | inactive | inactive | inactive | inactive | inactive | inactive | inactive | inactive | inactive | inactive | inactive | inactive | inactive | – | –
2 | CN1C2CCC1CC(OC(c1ccccc1)c1ccccc1)C2 (stereo not drawn) | – | – | – | – | inactive | – | inactive | – | – | 4.78 µM (active) | 3.01 µM (active) | – | – | inactive | – | inactive | inactive | inactive | 0.178 µM (active) | –
3 | c1ccc(C2CN3CCSC3=N2)cc1 (stereo not drawn) | – | – | – | – | inactive | 16.9 µM (active) | – | 5.36 µM (active) | 6.31 µM (active) | 2.69 µM (active) | 3.01 µM (active) | – | 8.91 µM (active) | – | 8.49 µM (active) | 3.16 µM (active) | – | 3.98 µM (active) | 1.26 µM (active) | 3.98 µM (active)
4 | CC(C)NC[C@H](O)COc1ccc(CC(N)=O)cc1 | inactive | inactive | – | inactive | inactive | inactive | inactive | inactive | inactive | inactive | inactive | inactive | inactive | inactive | inactive | inactive | inactive | inactive | inactive | inactive
5 | CC(O)C(O)[C@H]1CNc2nc(N)[nH]c(=O)c2N1 (stereo partly drawn) | inactive | inactive | inactive | inactive | inactive | inactive | inactive | inactive | inactive | inactive | inactive | inactive | inactive | inactive | inactive | inactive | inactive | inactive | inactive | inactive
6 | CCCCCCCCCCCCCCCCCCOC[C@H](COP(=O)([O-])OCC[N+](C)(C)C)OC | inactive | inactive | inactive | inactive | inactive | inactive | inactive | inactive | inactive | inactive | inactive | inactive | inactive | inactive | inactive | inactive | inactive | inactive | inactive | inactive
